From PubChem BioAssay
Most compounds without a hit are left out; they make up all but 2.8% or so of the library.
B2AR arrestin: recruits beta-arrestin to the human beta2-adrenergic receptor | P07550 | beta-arrestin recruitment to beta2AR, cell-based reporter | Potency, µM (top dose mostly 46.1 µM), for the others: top-dose activation, actives largely listed as activators | 330,000 compounds, 0.02% hits; active means well fitted activation curve with a large enough effect; inconclusive means small, poorly fitted or top-dose-only effect;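 further: potency means the concentration at half of the fitted maximal effect; 0% = DMSO controls and full agonism = EC100 isoproterenol or metaproterenol; nearly all actives have a fitted effect of over 65% in size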
Giardia kill: Giardia lamblia killing. Giardia lamblia trophozoite viability. activity change, % at 7.66 µM, hits read low. 340,000 compounds, 0.15% hits. AID 540267; in the data active means activity change below about -80%; inconclusive means between about -30% and that limit;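 further: parasites exposed to compound for two days anaerobically before the ATP read; on the % scale 0 is the no-effect control and ±100 the full control effect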
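Giardia lamblia trophozoites (100 cells/well) were incubated with compounds for 48 h at 37 deg C under anaerobic conditions. Viability was read as ATP content by one-step luminescence after 15-30 min at room temperature.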
D3 antag: antagonists of human D3 dopamine receptor | P35462 | D3R cells, DiscoveRx beta-arrestin luminescence, antagonist mode; stronger effect = lower value | max response, negative = inhibition, % | 360,000 compounds, 2.5% hits | AID 652054; in the data active means max response below about -50%; inconclusive means no clear call, values can overlap the other calls; further: on the % scale 0 is the no-effect control and ±100 the full control effect
Target sequence (P35462 whole entry, looked up): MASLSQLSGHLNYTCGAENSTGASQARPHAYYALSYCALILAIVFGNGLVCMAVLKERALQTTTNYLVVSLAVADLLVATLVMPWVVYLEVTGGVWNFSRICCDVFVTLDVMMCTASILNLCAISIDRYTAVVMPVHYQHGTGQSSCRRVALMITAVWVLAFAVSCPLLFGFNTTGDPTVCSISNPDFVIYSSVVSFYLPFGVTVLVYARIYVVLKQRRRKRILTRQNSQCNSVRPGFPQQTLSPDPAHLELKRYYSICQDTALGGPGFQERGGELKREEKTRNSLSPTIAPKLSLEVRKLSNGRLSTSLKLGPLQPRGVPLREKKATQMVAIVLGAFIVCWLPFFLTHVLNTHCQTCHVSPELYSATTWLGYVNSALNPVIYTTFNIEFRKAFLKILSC
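Cells expressing the human receptor were seeded at 1500 cells/well, incubated overnight at 37 degrees C in 5% CO2, then exposed to library compounds with dopamine controls for 90 minutes at 37 degrees C before luminescent detection.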
DRD3 agonist: agonists of human D3 dopamine receptor; P35462; D3R DiscoveRx beta-arrestin cells, luminescence, 90 min; max activation, %; 410,000 compounds, 0.58% hits; in the data active means max activation above about 30%; further: 0% is about no effect
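Cells at 1500/well, incubated overnight, then treated with pinned compounds (dopamine as control) for 90 min at 37 degrees C. DiscoveRx reagent added for 30 - 60 minutes at room temperature; luminescence read.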
* = called active by the depositor; ? = inconclusive; / = no result given.

SMILES | B2AR arrestin | Giardia kill | D3 antag | DRD3 agonist
CC(C)C[C@H]1C(=O)N2CCC[C@H]2[C@]2(O)O[C@](NC(=O)C3C=C4c5cccc6[nH]c(Br)c(c56)C[C@H]4N(C)C3)(C(C)C)C(=O)N12 (stereo partly specified) | / | -10 | -55* | 21
COc1ccc(-n2nc([N+](=O)[O-])c(=NC3CCN(Cc4ccccc4)CC3)n2O)cc1 | 0% | -82* | -51* | -12
COc1cc2c(-c3ccccc3C)nc3c(c(C)nn3-c3ccccc3)c2cc1OC | / | / | / | 41*
COCCCN1C(=O)C(CC(=O)NCCCN(C)C)CC(C(=O)N2CCOCC2)=C1C (stereo unspecified) | / | / | 1 | 95*
Cc1ccc(C)c(NC(=S)NC(NC(=O)Cc2cccc3ccccc23)C(Cl)(Cl)Cl)c1 (stereo unspecified) | 2% | -17 | -50* | 6
COc1cc(-c2cc3n(C)c(C)c(CCC(=O)O)c(=O)n3n2)cc(OC)c1OC | / | / | / | 0
CCC/C(=N\NC(=O)c1csc(C)c1C)c1cccs1 | -1% | -11 | -51* | -10
CCOc1ccc(Br)cc1C1C(C(=O)Nc2ccccc2OC)=C(C)Nc2nnnn21 (stereo unspecified) | / | / | / | -2
CCC1(c2ccccc2)NC(=O)N(CC(=O)Nc2ccccc2N2CCCCC2)C1=O (stereo unspecified) | -1% | -10 | 3 | 11
Cc1c(C(=O)CN2CCN(c3ccccc3)CC2)c2ccccc2n1C | -1% | -10 | -10 | -20
CCOc1ccc(CC(=O)Nc2c(C(=O)c3ccc(C)cc3)oc3ccccc23)cc1OCC | / | / | / | 1
CC(C)C[C@H](NC(=O)[C@H](Cc1ccccc1)NC(=O)c1cnccn1)B(O)O | / | / | / | 7
CC(C)=CCc1c2c(c3occ(-c4ccc(O)cc4)c(=O)c3c1O)C=CC(C)(C)O2 | -1% | 3 | 36 | 69*
O=[N+]([O-])c1nn(-c2ccc3c(c2)OCCO3)n(O)c1=NCc1ccccc1Cl | -1% | ? | -22 | -7
CCCCCCN1CCN(C2CN(Cc3cn(Cc4ccccc4)nn3)S(=O)(=O)C2)CC1 (stereo unspecified) | / | / | -51* | -10
Cc1ccc(-n2cc(CN3CCC(CO)(Cc4cccc(C(F)(F)F)c4)CC3)cn2)cc1 | -1% | -2 | -61* | -10
Cc1ccc(CNc2ncnc3onc(C)c23)cc1 | / | / | / | -11
Cc1ccc(S(=O)(=O)Nc2cccc(C(=O)N3CCN(c4ccccc4O)CC3)c2)cc1F | 0% | 15 | -7 | 12
Cc1cccc(/C=C(\c2nc3ccccc3[nH]2)S(=O)(=O)c2ccccc2)c1 | 0% | -27 | -62* | -16
Cc1cccc(NC(=O)N2CCN(C(=O)c3nsc4ccccc34)CC2)c1C | / | / | / | 2
CCC(C)NC(=O)c1ccc2nc(-c3cccs3)c(-c3cccs3)nc2c1 (stereo unspecified) | / | 28 | / | /
Cc1cccc(N2CCN(C(=O)c3cc4c(=O)n(C)c5ccccc5c4s3)CC2)c1C | / | / | / | 6
CC(=O)c1cccc(NC(=O)C2CCN(S(=O)(=O)c3ccc4c(c3)CCCN4C(C)=O)CC2)c1 | / | / | / | 10
CN(C(=O)c1ccc(OC2CCN(CCc3ccccc3)CC2)cc1)C1CCOCC1 | 0% | 3 | -83* | -21
CCOCCCNCc1c(Cl)cccc1Cl | 0% | -6 | ? | -6
SMILES | B2AR arrestin | Giardia kill | D3 antag | DRD3 agonist
CCCNc1nc(NCc2ccccc2OC)c2cnn(C)c2n1 | / | / | / | -11
CCOc1ccc(NC(=O)CSc2ncc(S(=O)(=O)c3ccc(F)c(C)c3)c(=O)[nH]2)cc1 | / | / | / | -4
CCCc1nc2ccccc2n1C(CC)C(=O)NC(C)(C)C (stereo unspecified) | / | / | 4 | -2
O=S(=O)(Nc1cccnc1)c1ccc(Cl)c(C(F)(F)F)c1 | / | 11 | -51* | -2
Cn1cnc([N+](=O)[O-])c1S(=O)(=O)Oc1cccc2ccccc12 | / | 0 | -97* | -35
Cn1c(Cc2csc(N)n2)nnc1SCC(=O)NC1CCCCC1 | 0% | ? | -57* | 9
CS(=O)(=O)N1CCN(c2ccccc2NC(=O)c2ccc([N+](=O)[O-])o2)CC1 | 0% | -98* | -19 | -3
CC1(C)S[C@@H]2[C@H](NC(=O)C(C(=O)O)c3ccsc3)C(=O)N2[C@H]1C(=O)O (stereo partly specified) | / | / | / | 4
COC(=O)c1c(C)cc(O)c(C=O)c1O | / | -19 | -53* | -15
O=C(N/N=C/c1ccccn1)c1cc(-c2ccc(Cl)cc2)nc2ccccc12 | 2% | 11 | -67* | -26
COc1ccc(C)cc1NC(=O)CCNS(=O)(=O)c1cccc2nonc12 | -1% | -2 | 6 | 3
Clc1ccc(CNC2CCN(Cc3ccccc3)CC2)cc1 | -1% | 6 | -17 | -21
Cc1cc(C)c(C(O)c2ncc(-c3ccccc3F)[nH]2)c(C)c1 (stereo unspecified) | / | / | -6 | -1
Cc1cc(NS(=O)(=O)c2ccc(NC(=S)NC(=O)c3cccnc3)cc2)no1 | 0% | -9 | -51* | -15
CCOc1ccc(C2C(=O)N(C3CCCCCC3)CC(=O)N2Cc2ccccc2)cc1OC (stereo unspecified) | / | / | / | -18
CCOc1ccc(NC(=O)C2CCN(S(=O)(=O)c3ccc4c(c3)oc(=O)n4C)CC2)cc1 | / | / | / | 1
O=C(NCc1ccccc1)C(=O)NCC(c1ccco1)N1CCN(c2ccccc2F)CC1 (stereo unspecified) | 0% | -6 | 1 | 12
O=C(NCc1ccc(OC(F)(F)F)cc1)c1cccc2c1C(=O)c1ccc(N3CCCC3)cc1S2(=O)=O | -1% | -6 | -51* | -13
COc1ccc2c(c1)CC(C(=O)NCCCN1CCN(c3cccc(Cl)c3)CC1)CO2 (stereo unspecified) | / | / | / | 7
Cc1ccc(C)c(S(=O)(=O)Nc2cc(SCC(=O)O)c(O)c3ccccc23)c1 | -1% | 11 | ? | -8
Cc1ccc(NC(=O)CSc2ccc(-c3cccnc3)nn2)cc1 | -1% | 9 | 1 | -6
CCc1cc(C(=O)NNC(=O)CCN2CCN(c3ccccc3)CC2)sc1C | 0% | -3 | -63* | 6
CCOc1ccccc1NC(=O)CSc1nnnn1Cc1ccccc1 | 0% | -3 | -59* | 5
CCCC/C=C/[C@H](c1ccccc1)[C@H](CO)Cc1ccc([N+](=O)[O-])cc1 | / | -9 | / | /
CCCCC(O)c1ccccc1 (stereo unspecified) | / | / | / | 0
SMILES | B2AR arrestin | Giardia kill | D3 antag | DRD3 agonist
Cc1cc(F)ccc1S(=O)(=O)Nc1ccccc1C(=O)Nc1ccccc1N1CCOCC1 | -1% | -11 | -28 | 2
CCOC(=O)c1cc([N+](=O)[O-])sc1N | 0% | 1 | 6 | 2
Clc1ccccc1N1CCN(Cc2ccc(Br)o2)CC1 | / | 8 | -60* | -31
Cc1cc(N2CCN(c3ccccc3)CC2)nc(-c2ccccc2O)n1 | 0% | 11 | 20 | 0
Cc1c(C(=O)N2CCN(CCc3ccccc3)CC2)oc2ccccc12 | 0% | 12 | -86* | -26
CN1CCN(C2Cc3ccccc3Sc3ccc(Cl)cc32)CC1 (stereo unspecified) | 0% | ? | 0 | 0
CCCCn1c(N)c(N(CC(C)C)C(=O)C2CC(=O)N(c3ccc4c(c3)OCCO4)C2)c(=O)[nH]c1=O (stereo unspecified) | 0% | 6 | -55* | -8
Cc1ccc(NC(=O)CN2CCc3ccccc3C2)cc1S(=O)(=O)N(C)C | 0% | 17 | ? | -2
COc1ccc(N2C(=O)CC(Sc3nnnn3-c3ccc(F)cc3)C2=O)cc1 (stereo unspecified) | 0% | -2 | -60* | -7
